Bioassay records: PubChem, National Center for Advancing Translational Sciences (NCATS)
TCR act: T cell receptor activation; AID 504894; primary human leukocytes, anti-CD3, IL-2 HTRF, 48 h; 330,000 tested, under 10 active; Potency, µM (doses to about 9.22 µM), inactives show at the top dose activation of IL-2 secretion, hits mostly activators; note: % of control where 0% means no effect
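Human primary leukocytes + a-CD3 beads + cpd, 48 hr; IL-2 in supernatant by HTRF (ex 320nm / em 665nm). No co-stimulatory signal supplied.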
Nrf2 block: blocks Nrf2 signaling. A549 ARE-Fluc reporter, luciferase luminescence, 18-24 h. Potency, µM (top dose mostly 46 µM), for the others: at the highest dose activity change, negative = inhibition, hits mostly inhibitors. 360,000 tested, 2.1% active. AID 504444; note: potency is the fitted concentration of half-maximal effect; % is set by controls: 0 for no effect and ±100 for the full control effect; nearly all actives have a fitted effect of over 60% in size
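Quantitative HTS in A549 cells stably bearing an antioxidant response element-firefly luciferase construct. Inhibition of Nrf2-driven transcription was scored by luminescence after 18-24 h of compound exposure at 37 °C.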
CCT chaperon mod: modulators of cytosolic chaperonin (CCT/TRiC) activity | purified chaperonin ATPase assay, HTRF ADP detection, 30 min | activity change, % (no concentration beside the values), hits read low | 360,000 tested, 0.3% active | AID 651819; in the data active = activity change below about -30%; note: % is set by controls: 0 for no effect and ±100 for the full control effect
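Nucleotide hydrolysis assay: TRiC at 20–40 nM final (set by batch activity) with 10 uM ATP, 30 min at 37 °C, in presence of 76 uM compound. Detection by competitive ADP HTRF, 30 min ambient.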
A549 viability: kills or reduces viability of A549 cells in Nrf2 counter-screen; 390,000 tested, 0.16% active; AID 504648; A549 ARE-Fluc cells, CellTiter-Fluor viability, 18-24 h; Potency, µM (titrated, usually from 46 µM), for inactives: at the highest dose activity change, negative = cytotoxicity, actives largely listed as inhibitors; note: potency is the fitted concentration of half-maximal effect; % is set by controls: 0 for no effect and ±100 for the full control effect
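A549 ARE_Fluc cells in 5% FBS OPTI-MEM were exposed to compounds in concentration-response for 18-24 h at 37 deg C. Viability was read by CellTiter-Fluor fluorescence (Ex 405/Em 525) after 30 min, before the luciferase read.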
A-T KAP1 phos: candidate therapy for ataxia-telangiectasia; 320,000 tested, 0.19% active; Potency, µM (highest dose often 57.5 µM), without a hit: at the top dose activation, usual class: activators; F2112 A-T fibroblasts, KAP-1 phosphorylation AlphaLISA; neocarzinostatin DNA damage 30 min before lysis; note: potency is the fitted concentration of half-maximal effect; % of control where 0% means no effect; nearly all actives have a fitted effect of over 45% in size
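hTERT-immortalized A-T patient fibroblasts (F2112), 500 cells/well in OPTI-MEM, 1% FBS, got compounds for 60 min, then NCS for 30 min at 37C. Lysates were then assayed for phospho-KAP-1 by AlphaLISA (anti-pKAP1 donor, anti-KAP1 acceptor beads), 6 hr at 25C.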
Nrf2 ARE act: activates Nrf2 signaling; AREc32 ARE-luciferase reporter (MCF7-derived line), luminescence, 24 h; Potency, µM (titrated, usually from 46.1 µM), for inactives: top-dose activation, actives largely listed as activators; 410,000 tested, 0.31% active; AID 624171; note: potency is the fitted concentration of half-maximal effect; % of control where 0% means no effect; nearly all actives have a fitted effect of over 65% in size
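Luminescent ARE reporter assay in AREc32_Fluc cells: overnight plating at 37 deg C, 24 hr compound incubation, Steady-Glo added, 30 min RT before reading.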
Starred values were filed as active, the others as inactive; u = inconclusive; x = no result shown; [ ] = remark or other dose. Rows were chosen to be rich in hits. Some 2.6% of all compounds tested hit in one or more screens of this group. Unless noted, calls come from the whole dose curve; as a rule, active = well fitted curve in the direction sought with a large enough effect; inconclusive = small, poorly fitted or top-dose-only effect, or another doubt; inactive = no such curve, though single readings can be large; an effect the other way counts as inactive or inconclusive.

SMILES | TCR act | Nrf2 block | CCT chaperon mod | A549 viability | A-T KAP1 phos | Nrf2 ARE act
CCN(CC)c1ccc(NC(=O)CN2C(=O)CSc3ncccc32)c(C)c1 | 9% | 10µM* | 0 | -4% | 1% | 0%
O=C(/C=C/c1ccccc1)NC(=S)Nc1ccccc1O | 0% | 3% | -5 | -9% | 3% | 23%
O=C(COC(=O)c1cc([N+](=O)[O-])ccc1N1CCOCC1)c1ccc(Br)cc1 | -3% | 26µM* | 0 | u | -2% | 4%
CCOC(=O)C1C(=O)CC(C)(O)C(C(=O)OCC)C1c1ccc(OC)cc1 (stereo not given) | -3% | 10% | -32* | -6% | x | 0%
O=S(=O)(c1ccc2ncccc2c1)N1CCN(c2nc(-c3cccs3)nc3ccccc23)CC1 | x | u | x | -14% | x | x
CC(/C=N/NC(=O)c1cnccn1)=C\c1ccco1 | 1% | 24% | -2 | -12% | 3% | 8.9µM*
O=C(NCCc1csc(-c2ccc(C(F)(F)F)cc2)n1)c1cccs1 | -5% | 26µM* | 0 | -2% | 3% | 0%
N#CC1=C2SCC(O)(c3ccccc3)N2C(=O)CC1c1ccccc1F (stereo not given) | -4% | 10µM* | 0 | -6% | x | 5%
COc1cc(OC)c(OC)cc1/C=C1\CC(C)C/C(=C\c2cc(OC)c(OC)cc2OC)C1=O (stereo not given) | -3% | u | -4 | u | -3% | -1%
COc1ccccc1NS(=O)(=O)c1ccc(C(=O)N2CCCC(C(F)(F)F)C2)cc1 (stereo not given) | 3% | 23µM* | 0 | -8% | -4% | 0%
COc1ccc(NC(=O)CSc2nc3ccccc3c(=O)n2CCC(=O)NC2CCCCC2)c(OC)c1 | x | x | x | 2% | x | -1%
COc1ccc(CNC(=O)CCc2cn(Cc3cc(C)ccc3C)c3ccccc23)cc1OC | x | 23µM* | x | -5% | x | 0%
Cc1cc(NC(=O)Nc2nnc(N(C)C3CCCCC3)s2)ccc1Br | x | 26µM* | x | -11% | x | 0%
Cc1ccc(-n2nnc(-c3nsc(NC(=O)c4ccccc4C)n3)c2C)cc1Cl | x | u | x | 10% | x | 3%
CC1CCCCN1S(=O)(=O)c1cccc2cccnc12 (stereo not given) | -4% | 11% | 2 | -6% | 26% | 0%
CCOc1ccc(NS(=O)(=O)c2ccc(C(=O)N3CCN(c4ncccn4)CC3)cc2)cc1 | -3% | 16µM* | -2 | -21% | 0% | 2%
COc1ccc(C2/C(=C(\O)c3ccc4c(c3)OCCO4)C(=O)C(=O)N2Cc2cccnc2)cc1 (stereo not given) | -7% | 10% | -58* | 0% | 3% | 0%
Cc1cccc(C(=O)Nc2ccc3nc(SCC(=O)N4CCCC4)sc3c2)c1 | x | 18µM* | x | -19% | x | 6%
CCOCCCNC(=O)CN1C(=O)/C(=C/c2ccccc2)Sc2ccccc21 | -9%[46.1 µM] | -12% | 0 | 0% | 11% | 6%
CCOC(=O)c1ccc(NC(=O)c2ccc(CN3CCOCC3)cc2)cc1 | 0% | 5.2µM* | -2 | u | -2% | 4%
COc1cccc(CCNc2ncnc3c2nnn3C)c1 | x | x | x | -7% | x | 4%
COc1cc(/C=N/N=C(\N)c2nonc2N)cc(OC)c1O | 4% | u | -1 | 5% | -5% | 7%
Cc1cccc(-n2ncc3c2CCCC3NC(=O)CCc2ccncc2)c1C (stereo not given) | 0% | 5.8µM* | -1 | -7% | -1% | -1%
COc1ccc(/C=C/C(=O)N2CCN(c3ccccc3)CC2)cc1S(=O)(=O)N1CCOCC1 | -3% | 13µM* | 1 | -13% | 16% | 3%
Cc1cc2c(s1)c1cnn(Cc3ccccc3F)c(=O)c1n2Cc1ccccc1F | x | -16% | x | 6% | x | x
SMILES | TCR act | Nrf2 block | CCT chaperon mod | A549 viability | A-T KAP1 phos | Nrf2 ARE act
O=C(COC(=O)c1cc([N+](=O)[O-])ccc1NCCO)Nc1ccc2c(c1)OCO2 | -1% | 10µM* | -2 | u | -4% | 4%
Fc1cccc(CNc2ncnc3cc(Cl)ccc23)c1F | 4% | 18µM* | -4 | -3% | -2% | 11%
O=C(Nc1ccccc1)c1cc(S(=O)(=O)Nc2cccnc2)ccc1Cl | x | -10% | -2 | 0% | 5% | 4%
CN(c1ccc(F)cc1)S(=O)(=O)c1ccc(Cl)c(C(=O)Nc2ccncc2)c1 | 4% | 18µM* | -1 | -8% | -5% | 10%
COCC(C)NC(=O)CCS(=O)(=O)c1nc(-c2ccc(OC)cc2)cc(C(F)(F)F)n1 (stereo not given) | 3% | -11% | -2 | -2% | 4% | 16µM*
COc1ccc(-n2c(=S)[nH]c3cc(C(=O)NCc4ccccc4OC)ccc3c2=O)c(OC)c1 | 1% | u | 0 | -3% | -3% | 0%
c1ccc(Cn2c(-c3ccccc3)c[n+]3c2SCCC3)cc1 | 9% | 8.2µM* | 4 | 1% | 8% | 0%
COc1cccc(NC(=S)NC(=O)/C=C/c2ccc(F)cc2)c1 | -4% | -15% | -3 | 16% | 10% | 2%
Cc1nnc(NC(=O)c2ccc(S(=O)(=O)N3CCCCCC3)cc2)o1 | 5% | -23% | -1 | -2% | 1% | 0%
C/C(=N\NC(=O)CSCc1ccc(Cl)cc1)c1ccc2c(c1)OCCO2 | x | 16µM* | -2 | -7% | -5% | 0%
Cc1nc(SCC(=O)Nc2cc(C(N)=O)cc(C(N)=O)c2)c2c(C)c(C)sc2n1 | 9% | 0% | 0 | 0% | 35µM* | 0%
NNC(=O)C1=NOC2COC3(CCN(c4ncccn4)CC3)OCC12 (stereo not given) | 1% | u | 1 | -4% | 3% | -1%
COc1ccccc1N1CCN(C(CNC(=O)C(=O)NCCc2ccccc2)c2cccnc2)CC1 (stereo not given) | x | -5% | x | -2% | x | 0%
O=C(O)C1=C[C@H](c2csc3ccccc23)C[C@H](OCc2ccc(CO)cc2)O1 | 0% | -11% | -1 | -2% | -14% | 0%
CCN(CC)c1ccc(C(=C2C=CC(=[N+](CC)CC)C=C2)c2ccc(N(CC)CC)cc2)cc1 | 39% | 5.8µM* | -1 | 7.3µM* | x | -3%
CN(C(=O)c1cccc(NC(=O)Cc2cccc([N+](=O)[O-])c2)c1)C1CCCC1 | 0% | 10µM* | -1 | -2% | 7% | 6%
CC(C)(C)OC(=O)N1CCC(c2nnc(SCc3ccccc3)o2)CC1 | x | 12µM* | x | -13% | x | 9%
O=C(Nc1ccccc1)C1=C(c2ccccc2)S(=O)(=O)CCS1(=O)=O | x | u | -55* | -1% | -16% | -3%
CC1CCN(S(=O)(=O)c2ccc(N=NC3=C(O)CC(C)(C)CC3=O)cc2)CC1 | 3%[46.1 µM] | 14% | -3 | 7% | 2% | -1%
